Pf growth 48h = P. falciparum growth inhibition at 48 hours (one generation). Potency, µM (top dose mostly 28.7 µM), usual class: inhibitors. 5.9% of 310,000 active. P. falciparum luciferase growth in erythrocytes, 48 h. AID 504832
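Luciferase-expressing P. falciparum in infected erythrocytes (2% hematocrit, 0.1% parasitemia final) in RPMI 1640/0.5% Albumax were exposed to compound for 48 hours at 37 C, 5% CO2; growth read as luminescence.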
Shiga toxin inh = blocks Shiga toxin action in Vero cells; Vero cells, Shiga toxin protein synthesis inhibition reporter; inhibition, % at 38.7 µM; 9.2% of 290,000 active; AID 2315; in the data active = inhibition mostly above about 28%, no sharp cut-off; inactive = mostly below about 43%
Sm TGR inh = S. mansoni TGR enzyme inhibition | purified TGR, DTNB reduction, TNB absorbance 405 nm | Potency, µM (titrated, usually from 114 µM), most hits filed as inhibitors | 3% of 360,000 active | AID 485364; also: nearly all actives have a fitted effect of over 60% in size
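Kinetic colorimetric format: TGR-catalysed, NADPH-driven DTNB reduction monitored via TNB absorbance. Enzyme dispensed at 20 nM; compound exposure 15 min at room temperature before reaction start.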
CHX counter = counter-screen for Shiga toxin inhibitors: cycloheximide protein synthesis inhibition; cell reporter, cycloheximide protein synthesis inhibition counterscreen; AID 2314; max response, %; 12% of 300,000 active; in the data active = max response mostly above about 13%, no sharp cut-off; inactive = mostly below about 14%; also: read at 38.3 µM for the half of the compounds with a filed dose
NS1 inh = influenza NS1 inhibition; Potency, µM (titrated, usually from 46.1 µM); 0.4% of 270,000 active; AID 2326; calls by dose curve; also: actives are rising curves; nearly all actives have a fitted effect of over 50% in size
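Growth recovery, yeast-based: influenza A NS1 expressed in S. cerevisiae causes slow growth, and suppressors are detected by OD600. The parent strain without NS1 is used as positive control.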
Pf growth 96h = P. falciparum growth inhibition at 96 hour, primary screen for plastid delayed-death inhibitors; P. falciparum luciferase reporter growth, 96 h; Potency, µM (highest dose often 28.7 µM), actives largely listed as inhibitors; 6.9% of 320,000 active; AID 504834
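Parasite growth measured via integrated firefly luciferase reporter in P. falciparum. Infected erythrocytes at 2% hematocrit, 0.05% parasitemia final were treated 96 hours at 37 C under 5% CO2, and luminescence was read.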
A number is an active result; 0 = inactive; ? = inconclusive; - = not tested or not shown; [ ] = another dose, or the depositor's remark. A selection: hits, their analogues and other compounds. The true share with any hit is near 21%. Unless noted, calls follow the shape of the dose curve; as a rule, active = well fitted curve in the direction sought with a large enough effect; inconclusive = small, poorly fitted or top-dose-only effect, or another doubt; inactive = no such curve, though single readings can be large; an effect the other way counts as inactive or inconclusive.

SMILES	Pf growth 48h	Shiga toxin inh	Sm TGR inh	CHX counter	NS1 inh	Pf growth 96h
O=C(N/N=C/c1ccc2c(c1)OCO2)c1ccn(Cc2ccc(Cl)cc2)n1	0	0	0	0	0	?
Cc1cc2ccccc2n1CCNC(=O)c1cc(C(F)(F)F)cc(C(F)(F)F)c1	-	-	0	-	-	-
O=C(Nc1cccc(C(=O)O)c1)Nc1ccccc1Cl	0	98	0	31	0	0
Cc1cc(C)c(C2=Nn3c(C)nnc3SC2C)cc1C (stereo unspecified)	0	0	0	0	0	0
O=c1cc(NCc2ccccc2)nc2ccccn12	0	0	0	16.6	0	0
Cc1nc(NC(=O)c2ccco2)sc1-c1csc(Nc2ccc(Cl)cc2)n1	9.3µM	0	0	0	?	9.3µM
COC(=O)C(C)(C)ONC(=O)Nc1ccc(C)cc1	0	42.6	0	21.3	0	0
Cc1ccc(Cl)cc1N1CCN(C(=O)c2cn(C3CCCCC3)c(=O)c3c2c2ccccc2n3C)CC1	-	-	0	-	-	-
COc1cccc(C(=O)NN2C(=O)C3C4C=CC(O4)C3C2=O)c1 (stereo unspecified)	-	0	20µM	0	0	0
CC(C)(C)c1cc(C(=O)NNC(=O)Nc2ccccc2)n(Cc2ccccc2)n1	5.22µM	0	0	0	0	9.28µM
CCN1CCN(CCCNC(=O)CNC(=O)c2nn(-c3ccc(OC)cc3OC)c(=O)c3ccccc23)CC1	0	0	0	0	0	?
Cc1ccc(NC(=O)Nc2ccc3c(c2)OCO3)c(OC(F)F)c1	0	103	0	48	0	0
CCc1ccc(N2C(=O)CN(Cc3sccc3C)C2=S)cc1	0	51	0	21	-	?
CCOC(=O)c1[nH]c(C)c(/C=N/O)c1C	-	0	0[11.4 µM]	0	0	?
CCOC(=O)[C@@H]1[C@H]2COc3ccccc3[C@@H]2N2C(=O)N(c3ccccc3)C(=O)[C@]12C	0	0	0	0	0	0
O=C(/C=C\Nc1ccccn1)c1ccc(Cl)cc1	0	75.3	0	32.5	0	0
Cc1ccc(NC(=O)c2ccccc2NC(=O)c2cccs2)cc1	0	0	0	0	0	0
C/C(CCc1oc2c(Br)cc(Br)cc2c1-c1ccc(C)o1)=N\O	?	0	16µM	0	0	0
Brc1ccc2ncnc(NCc3ccco3)c2c1	0	0	?	0	0	-
COc1ccc(S(=O)(=O)c2cnc3ccc(Cl)cc3c2N2CCCCC2C)cc1 (stereo unspecified)	-	-	0	-	-	-
Cc1ccc(C2/C(=C(\O)c3cnn(-c4ccccc4)c3C)C(=O)C(=O)N2CCN(C)C)o1 (stereo unspecified)	?	0	0	0	0	0
Cc1ccc(Cl)cc1-n1c(=O)cc(N2CCN(c3ccccc3)CC2)[nH]c1=O	-	-	0	-	-	-
CCCNC(=O)c1ccccc1NC(=O)c1cccc(-n2cnnn2)c1	?	-	0	-	-	0
CCOc1cc(C)c(S(=O)(=O)NCCCn2ccnc2)cc1C	0	-	0	0	0	0
Cc1ccc(C)c(N/C(N)=N/c2nc(C)cc(C)n2)c1	11.7µM	0	0	0	0	?
SMILES	Pf growth 48h	Shiga toxin inh	Sm TGR inh	CHX counter	NS1 inh	Pf growth 96h
Nc1c([N+](=O)[O-])c(=O)oc2ccccc12	0	0	0	0	-	0
O=C(O)c1ccc2c(c1)C(=O)N(c1nccs1)C2=O	3.3µM	0	0	0	0	0
C=C(C)COc1ccc(-c2[nH]ncc2Oc2ccc(OC)cc2)c(O)c1	?	0	0	22	0	?
C[C@@H](C(=O)Nc1nc(-c2ccccn2)cs1)N1C(=O)C2CCCCC2C1=O (stereo partly specified)	-	0	0	0	0	11.7µM
CCN(Cc1ccccc1)c1ccc(/C=N/NS(=O)(=O)c2cccc([N+](=O)[O-])c2)cc1	0	0	0	0	0	0
CCOC(=O)C1=C(CSc2nc3c(cc2C#N)CN(C)CC3)OC(N)=C(C#N)C1c1ccccc1 (stereo unspecified)	?	0	?	0	0	0[5.75 µM]
Cc1nc(SCC(=O)Nc2cccnc2Cl)nc(C)c1C	0	0	0	0	-	0
O=[N+]([O-])c1ccc(N/N=C/c2cn(Cc3ccc(F)cc3)c3ccccc23)nc1	0	0	0	0	0	0
COc1ccc(N2CCN(C(CNC(=O)COc3ccccc3)c3ccco3)CC2)cc1 (stereo unspecified)	0	-	0	-	-	0
CC(C)/C=C/CN1CCC(Oc2ccc(C(=O)N3CCCC3)cc2)CC1	0	0	0	0	0	0
COc1cccc(C(C(=O)NC2CCCCC2)N(C(=O)c2cccs2)c2ccc3c(c2)OCO3)c1 (stereo unspecified)	10.4µM	0	0	0	0	0
Cc1nn(C(=O)c2cccc([N+](=O)[O-])c2C)c(C)c1S(=O)(=O)N1CCCCCC1	-	0	0	0	-	-
C(=N\Nc1cc(N2CCCCC2)ncn1)/c1ccco1	0	38	0	28	0	0
NS(=O)(=O)c1cccc(NC(=O)CCSc2ccc(Cl)cc2)c1	0	0	17.8µM	0	0	0
C=C(C)COc1ccc(-c2ncnc(C(F)(F)F)c2-c2ccccc2)c(O)c1	1.7µM	0	0	0	0	1.7µM
COc1ccc(C2N(c3cc(Cl)ccc3OC)C(=O)C3CCCN32)c(OC)c1 (stereo unspecified)	-	0	0	0	0	0.93µM
O=c1c2ccccc2nnn1CSc1ccc2c(c1)OCCO2	0	26	0	52	0	0
COc1cc(/C=C2\C(=O)N(c3ccccc3)N=C2C)ccc1Oc1ccc([N+](=O)[O-])cc1[N+](=O)[O-]	0	0	14.1µM	0	0	10.4µM
Oc1cnn(-c2ccccc2)c1	0	0	0	16	0	-
O=C(CSc1nc2ccccc2c(=O)n1NC(=O)c1ccccc1)c1ccc(Cl)cc1	0	98	0	34	?	0
Cc1cn2c(=O)cc(COc3ccc(C(C)(C)C)cc3)nc2s1	-	-	0	-	-	-
CCC(CC)COC(=O)C(C#N)c1nc2ccccc2nc1N1CCN(CC)CC1 (stereo unspecified)	10µM	0	0	0	0	0
O=C(Cc1ccc(NC2=NC3CS(=O)(=O)CC3S2)cc1)NCCc1ccccc1 (stereo unspecified)	0	0	0	0	0	?
CCCNC(=O)Nc1nccs1	0	0	0	0	0	-
COc1ccc(F)c(CN2CCN(CCc3ccccc3)C(CCO)C2)c1 (stereo unspecified)	0	-	0	0	0	3.7µM
SMILES	Pf growth 48h	Shiga toxin inh	Sm TGR inh	CHX counter	NS1 inh	Pf growth 96h
COc1ccc(C2N(Cc3ccccc3)CCN2Cc2ccccc2)cc1[N+](=O)[O-]	0	0	0	0	0	0
CC1CCCCN1C(=O)CSc1nnc(-c2ccc(Cl)s2)o1 (stereo unspecified)	0	88.4	0	27.9	0	0
CCN(c1cccc(C)c1)S(=O)(=O)c1cc2c(cc1C)n(C)c(=O)c(=O)n2C	-	-	0	-	-	-
Cc1cc(C)cc(N2C(=O)CN(Cc3sccc3C)C2=S)c1	9.3µM	0	0	0	0	?
O=C(Cn1cnc([N+](=O)[O-])n1)N/N=C/c1ccc(O)cc1O	?	0	0	0	-	0
CC(=O)Nc1ccc(N(C(=O)Cn2nnc3ccccc32)C(C(=O)NCc2ccccc2)c2ccc(C)cc2)cc1 (stereo unspecified)	-	-	0	-	-	-
COc1cccc(CNC(=O)COC(=O)CCc2cc(OC)c(OC)c(OC)c2)c1	0	-	0	-	-	0
CC(C)(C)CC(=O)NCC(c1ccc2c(c1)OCO2)N1CCN(c2ccccc2)CC1 (stereo unspecified)	-	-	0	-	-	-
Cc1ccc(Cn2ccsc2=NC(=O)CCl)cc1	?	44.6	14.1µM	32.1	-	?
